Screens from PubChem.
Compounds with a hit are over-represented: about 7.1% of the library has one in this group of screens.
ATXN viability: viability counter-screen for ATXN expression inhibitors; S2 cells (HEK-293 line with an ATXN2-luciferase reporter) viability, CellTiter-Fluor protease fluorescence, 24 h; Potency, µM (series often up to 56.7 µM), actives largely listed as cytotoxic; 0.49% of 400,000 active; AID 651635; note: potency is the fitted concentration of half-maximal effect; nearly all actives have a fitted effect of over 40% in size
SW480 rerep: inducers of DNA re-replication in SW480 colon cancer cells. SW480 DNA re-replication, Hoechst DNA content imaging, 48 h. Potency, µM (doses to about 46.1 µM), without a hit: at the highest dose re-replication activation, actives largely listed as activators. 1.8% of 340,000 active. AID 624297; note: potency is the fitted concentration of half-maximal effect; % of control where 0% means no effect; nearly all actives have a fitted effect of over 55% in size
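Quantitative HTS format with DMSO vehicle controls; 48 hr drug incubation at 37 C, then 40 min Hoechst staining and scanning imager measurement at 405 nm excitation.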
PINK1 expr mod: modulators of PINK1 expression; PINK1 immunofluorescence, high-content cytometry, 24 h; Potency, µM (series often up to 76.6 µM), without a hit: top-dose activation (PINK1 increase), most hits filed as activators; 0.2% of 410,000 active; active = well fitted activation curve with a large enough effect; inconclusive = small, poorly fitted or top-dose-only effect; cell line not stated here; note: potency is the fitted concentration of half-maximal effect; % of control where 0% means no effect; nearly all actives have a fitted effect of over 65% in size
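Compound titrations (5 concentrations, 24 h) on a stable cell line; DMSO and CCCP controls. Endpoint: fixed-cell PINK1 immunofluorescence with mitochondrial, cell and nuclear markers, scanned by microplate cytometer.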
IL1B secr inh: inhibitors of inflammasome signaling (IL-1 beta secretion) | THP-1 LPS/ATP IL-1B secretion, AlphaLISA, 16 h; hits give low values | activity change, % at 57.5 µM | 4.7% of 360,000 active; in the data active = activity change below about -50%; inconclusive = mostly about -30% to -49%; note: % is set by controls: 0 for no effect and ±100 for the full control effect
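Secreted IL-1B measured by AlphaLISA bead assay after 16 h compound exposure of THP-1 cells; compounds (final up to 57.5 uM) added 1 h before LPS (250 ng/mL) and ATP (1.25 mM) stimulation; lower signal means less secretion.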
ATXN2 expr inh: reduces ATXN2 reporter expression in HEK-293 cells. HEK-293 ATXN2-luciferase reporter, luminescence, 24 h. Potency, µM (top dose mostly 57 µM), without a hit: at the top dose activity change, negative = inhibition, usual class: inhibitors. 0.72% of 360,000 active. AID 1745845; note: potency is the fitted concentration of half-maximal effect; % is set by controls: 0 for no effect and ±100 for the full control effect; nearly all actives have a fitted effect of over 55% in size
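ATXN2-luciferase reporter cells (luciferase flanked by upstream and downstream ATXN2 gene portions) were treated 24 h at 37 °C with compounds at up to 57 uM. SteadyGlo luminescence gave expression; GF-AFC fluorescence gave viability.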
MCF10A rereplic: DNA re-replication induction in MCF 10a cells | Potency, µM (series often up to 46.1 µM), inactives show at the highest dose activity, positive = re-replication, usual class: activators | 2.9% of 350,000 active | AID 624296 | MCF 10A DNA re-replication, Hoechst nuclear intensity, 48 h; note: potency is the fitted concentration of half-maximal effect; % of control where 0% means no effect; nearly all actives have a fitted effect of over 50% in size
* = called active by the depositor; ! = a repeat was not active; [ ] = remark or other dose. Unless noted, calls come from the whole dose curve; as a rule, active = well fitted curve in the direction sought with a large enough effect; inconclusive = small, poorly fitted or top-dose-only effect, or another doubt; inactive = no such curve, though single readings can be large; an effect the other way counts as inactive or inconclusive.

Screening CCc1cccc2c(=O)c(C(=O)N3CCCCCC3)c[nH]c12 returned ATXN viability inconclusive, SW480 rerep -13%, PINK1 expr mod -1%, IL1B secr inh -5, ATXN2 expr inh 3% and MCF10A rereplic 0%.
Screening O=C(Nc1ccccc1C(=O)Nc1nnc(C(F)(F)F)s1)c1ccccc1Cl returned ATXN viability inconclusive, SW480 rerep inconclusive, PINK1 expr mod inconclusive, IL1B secr inh -73*, ATXN2 expr inh 13µM* and MCF10A rereplic inconclusive.
CC(C)(C)c1ccc(C(=O)NCCOc2ccccc2F)cc1 was read as ATXN viability inactive, SW480 rerep -2%, PINK1 expr mod 0%, IL1B secr inh 21, ATXN2 expr inh 13µM* and MCF10A rereplic 1%.
O=C(c1ccco1)N1CCC(c2nc3c(nnn3Cc3ccccc3Cl)c(=O)[nH]2)CC1 was read as ATXN viability inactive, SW480 rerep 0%, PINK1 expr mod -1%, IL1B secr inh 10, ATXN2 expr inh 6% and MCF10A rereplic 3%.
`COc1ccc(-c2oc(NC(=O)CCl)c(C#N)c2-c2ccc(OC)cc2)cc1` gave SW480 rerep inconclusive, PINK1 expr mod -2%, IL1B secr inh -93*, ATXN2 expr inh 18µM* and MCF10A rereplic inconclusive.
For CCOC(=O)c1[nH]c(C)c(CCC(=O)Nc2ccc(Br)c(C)c2)c1C the results were ATXN viability inactive, PINK1 expr mod 8% and ATXN2 expr inh -31%.
N#Cc1cc(NC(=O)Nc2nnc(-c3ccncc3)s2)ccc1-c1cn[nH]c1 was read as ATXN2 expr inh 5%.
`COCCN(Cc1ccccc1)C(=O)C1CCN(C(=O)Nc2ccccc2)CC1` gave ATXN viability inactive, SW480 rerep -9%, PINK1 expr mod 1%, IL1B secr inh -6, ATXN2 expr inh 5% and MCF10A rereplic 2%.
Screening Cn1c2c(c(=O)[nH]c1=O)C(c1cccc(O)c1)C1=C(N2)c2ccccc2C1=O (configuration not stated) returned ATXN viability inconclusive, SW480 rerep 10µM*, PINK1 expr mod -1%, IL1B secr inh 19, ATXN2 expr inh inconclusive and MCF10A rereplic inconclusive.
`CCc1c(C)c2cc(Cl)c(O)c(CN3CCCC3)c2oc1=O` gave SW480 rerep 21µM*, PINK1 expr mod 2%, IL1B secr inh 9, ATXN2 expr inh 4% and MCF10A rereplic inconclusive.
Screening COc1cc(C2C(C(=O)Nc3ccc(C)cc3C)=C(C)Nc3nc4ccccc4n32)cc(OC)c1OC (configuration not stated) returned ATXN viability inactive, PINK1 expr mod 1% and ATXN2 expr inh 6%.
Screening Cc1cccc(CS(=O)(=O)c2nnc([C@H](Cc3ccccc3)NC(=O)OC(C)(C)C)o2)c1 returned ATXN viability 8.9µM*, SW480 rerep inconclusive, PINK1 expr mod inconclusive, IL1B secr inh inconclusive, ATXN2 expr inh 7.9µM* and MCF10A rereplic 3.3µM*.
For COC(=O)Cc1ccc(NC(=S)NCCO)cc1 the results were ATXN viability inactive, SW480 rerep 2%[9.22 µM], PINK1 expr mod 0%, IL1B secr inh 14, ATXN2 expr inh 1% and MCF10A rereplic -12%.
CCCN1CCN(C(=S)Nc2ccc3nc(N4CCN(CC)CC4)cc(C)c3c2)CC1 was read as ATXN viability inactive, SW480 rerep inconclusive, PINK1 expr mod 5%, IL1B secr inh 27, ATXN2 expr inh -20% and MCF10A rereplic 18µM*.
For Cc1ccc(Nc2nc(N)c3ccccc3n2)cc1C the results were ATXN viability inactive, SW480 rerep -4%, PINK1 expr mod 2%, IL1B secr inh -97* and MCF10A rereplic 20%.
For C/C(=C\c1ccccc1)C(=O)c1c(C)cc(C)[nH]c1=O the results were SW480 rerep 0%, PINK1 expr mod -1%, IL1B secr inh -16 and MCF10A rereplic -3%.
Screening Nc1c(C(=O)Nc2nc3ccccc3s2)sc2nc(-c3cccs3)ccc12 returned ATXN viability inactive, SW480 rerep inconclusive, PINK1 expr mod -5%, IL1B secr inh -114*, ATXN2 expr inh inconclusive and MCF10A rereplic 4.1µM*.
Screening c1ccc(CN2CCC(Nc3nc(-c4cccs4)nc4ccccc34)CC2)cc1 returned SW480 rerep 1%, PINK1 expr mod -3%, IL1B secr inh -64* and MCF10A rereplic inconclusive.
Screening N#C/C(=N\Nc1ccccc1)C(N)=S returned ATXN viability inactive, SW480 rerep -1%, PINK1 expr mod 0%, ATXN2 expr inh -16% and MCF10A rereplic -31%.
Screening CC1CCCN(c2nc3ccsc3c(=O)s2)C1 (configuration not stated) returned ATXN viability inactive, SW480 rerep 18%, PINK1 expr mod -13%[38.3 µM], IL1B secr inh 5, ATXN2 expr inh 72% and MCF10A rereplic 18µM*.
Screening Cc1ccccc1CN(CC(=O)Nc1cccc([N+](=O)[O-])c1)S(=O)(=O)c1ccc(Cl)cc1 returned ATXN viability inconclusive, SW480 rerep inconclusive, PINK1 expr mod 3%, IL1B secr inh inconclusive, ATXN2 expr inh -35% and MCF10A rereplic 16%.
For CC(C)=CCC/C(C)=C/CNC(=O)C[C@H]1C[C@H](C(=O)N2CCCCC2)[C@@]2(C)c3[nH]c4cc(CCC(=O)N(C)C)ccc4c3CCN2C1=O the results were ATXN viability 32µM*, SW480 rerep -24%, PINK1 expr mod 11%, IL1B secr inh -68*, ATXN2 expr inh inconclusive and MCF10A rereplic inconclusive.
For O=C(c1ccc(-c2ccccc2)cc1)C1CCCN(Cc2ccncc2)C1 (configuration not stated) the results were ATXN viability inactive, SW480 rerep 17%, PINK1 expr mod -1%, IL1B secr inh -86*, ATXN2 expr inh -39% and MCF10A rereplic inconclusive.
For COc1cccc(CNCCNC(=O)c2nonc2N)c1 the results were ATXN viability inactive, SW480 rerep -1%, PINK1 expr mod -1%, IL1B secr inh -11, ATXN2 expr inh -2% and MCF10A rereplic 1%.
`CCCN(Cc1cccs1)C(=O)Nc1cc(Cl)ccc1C` gave PINK1 expr mod 1%.
Screening CCC(C)c1ccccc1O (configuration not stated) returned ATXN viability inactive, SW480 rerep -2%, PINK1 expr mod 3%, IL1B secr inh -10, ATXN2 expr inh 3% and MCF10A rereplic 3%.
`CCn1cc([N+](=O)[O-])c(C(=O)N2N=C(c3ccc(O)c(OC)c3)CC2c2ccccc2O)n1` (configuration not stated) gave ATXN viability inactive, SW480 rerep 14%, PINK1 expr mod -3%, IL1B secr inh -23, ATXN2 expr inh -12% and MCF10A rereplic 7%.
`C/C=C1\COC(C(=O)NCCN2CCCC2)(C(F)(F)F)C=C1C=C1CCCCC1` (configuration not stated) gave ATXN viability inconclusive, SW480 rerep inconclusive, PINK1 expr mod 1%, IL1B secr inh -78*, ATXN2 expr inh inconclusive and MCF10A rereplic 6.5µM*.
